The panel holds about 79,000 compounds, 15% with a hit somewhere; the sample as a whole holds those more often. Unmarked numbers belong to inactive results. Active and inactive are the calls of the source. Cut-off read from the data, not from the text of the source: active = growth inhibition above about 70%; inactive = the rest.
Tests used:
[1] = NCI Yeast Anticancer Drug Screen. Data for the rad50 strain (AID 155);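 note: 0% = growth of vehicle-only cultures of the same strain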; conditions: S. cerevisiae rad50 strain growth inhibition; at 50.0 µM; stronger effect = higher value
Method in brief: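 Vehicle-treated cultures provide the reference for the growth inhibition reported for compound-exposed, repair-deficient yeast.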

[2] = NCI Yeast Anticancer Drug Screen. Data for the mec2-1 strain (AID 157); conditions: S. cerevisiae mec2-1 strain, at 50.0 µM, stronger effect = higher value
Method in brief: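 Yeast mec2-1 mutant treated with compound. Readout: growth inhibition vs vehicle controls.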

[3] = NCI Yeast Anticancer Drug Screen. Data for the sgs1 mgt1 strain (AID 161);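 note: 0% = growth of cultures given vehicle only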; conditions: S. cerevisiae sgs1 mgt1 strain, at 50.0 µM, stronger effect = higher value
Method in brief: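 Inhibition of yeast growth, normalised to vehicle-treated controls, is reported for a strain bearing genetic alterations in DNA damage repair.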

[4] = NCI Yeast Anticancer Drug Screen. Data for the cln2 rad14 strain (AID 165);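 note: 0% = growth equal to vehicle treated cultures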; conditions: S. cerevisiae cln2 rad14 strain, at 50.0 µM, stronger effect = higher value
Method in brief: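 cln2 rad14 yeast strain; compound exposure; growth inhibition read vs vehicle controls.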

[5] = NCI Yeast Anticancer Drug Screen. Data for the bub3 strain (AID 167); conditions: S. cerevisiae bub3 mutant strain, at 50.0 µM, stronger effect = higher value
Method in brief: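 Mutant yeast screening strain plus compound; vehicle-treated cultures serve as the 0% inhibition reference.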

[6] = NCI Yeast Anticancer Drug Screen. Data for the mlh1 rad18 strain (AID 175); conditions: S. cerevisiae mlh1 rad18 strain growth inhibition; at 50.0 µM; stronger effect = higher value
Method in brief: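 Yeast w/ defined DNA-repair lesions; compound exposure; growth vs vehicle controls → % inhibition.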

| SMILES | growth inhibition [1] | growth inhibition [2] | growth inhibition [3] | growth inhibition [4] | growth inhibition [5] | growth inhibition [6] |
| --- | --- | --- | --- | --- | --- | --- |
| Nc1nc(N)c2c(n1)Nc1ccc(Cl)nc1S2 | 94.2% (active) | 69.3% | 89.1% (active) | 52.2% | 81.1% (active) | 93.8% (active) |
| Clc1ccc2oc(N3CCOCC3)nc2c1 | 20.6% | 23.6% | 22% | -13.4% | 15.7% | 4.1% |
| NC(CCC(=O)OCCn1c2ccccc2c2ccccc21)C(=O)O (stereo not given) | -1.9% | -2.4% | 3.3% | -2.1% | 18.1% | 3.95% |
| CCN(CC)CCOC(=O)c1ccc(N)c2ccccc12 | -3.8% | 12.2% | -14.3% | -22.4% | 5.5% | 6.85% |
| Nc1nc(C(=O)O)c([N+](=O)[O-])c(=O)[nH]1 | -31.6% | -13.7% | -14.4% | -20.5% | -6.9% | -11.8% |
| COc1ccc2occc2c1 | 0% | -1.55% | -17.7% | 2.7% | -0.75% | 10.1% |
| ClC[P+](c1ccccc1)(c1ccccc1)c1ccccc1 | 38.2% | 19.3% | 13.2% | 11.6% | 24.8% | 33.4% |
| CCOC(=O)CNCc1cccc(Cl)c1 | 5.15% | 28.4% | 15.4% | -0.8% | 28.1% | 24.2% |
| O=C1c2ccccc2C(=O)N1n1c(Cc2ccccc2)n[nH]c1=O | -16.1% | -28.2% | -41.5% | -10.8% | -16.5% | -16.2% |
| CCOC(=O)CS | 11.2% | -6.5% | -15.6% | 5.7% | 20.6% | 22.6% |
| NC(=O)c1ccccc1C(=O)c1ccccc1 | -35% | 1.85% | -8.6% | -20.1% | -27.1% | -10.3% |
| COc1ccc2c(ccc[n+]2CC(=O)c2ccc(Cl)cc2)c1 | -35.9% | -8.35% | -17.2% | 28.4% | -0.5% | -3.7% |
| C=C1C(=O)C23C(O)CC4C5(C)CCCC4(C(O)OC5)C2C(OC(C)=O)CC1C3O (stereo not given) | 10.3% | 8.45% | 11.4% | 10.1% | -7.3% | 0.75% |
| O=[N+]([O-])c1ccc2cccc3c2c1CC3 | 24.4% | 18.1% | 1.85% | -19.4% | 8.95% | 22.6% |
| CC1=CCC(CC=O)C1(C)C (stereo not given) | 9.95% | -1.95% | -6.3% | -43.4% | -6.65% | -3.45% |
| CC1=NN2C(c3ccc(C)cc3)=CSC2=NC(C)(C)C1 | 20.6% | -1.45% | 2.45% | 19.8% | 5% | -1.1% |
| O=CNC1CCCCC1c1ccc(C2CCCCC2NC=O)cc1 (stereo not given) | -12.1% | 9.1% | -2.35% | -1.55% | 6.2% | 22.8% |
| Oc1ccccc1/C=N/Nc1nc(N/N=C/c2ccccc2O)nc(N/N=C/c2ccccc2O)n1 | 25.3% | 20.5% | 27.4% | 16.9% | -6.7% | 15.9% |
| COc1cc(C(NC(N)=O)c2cc3c(cc2O)OCO3)cc(OC)c1O (stereo not given) | -1.4% | 0.45% | -12.2% | -20.9% | 12.4% | 4.05% |
| c1ccc2c(c1)Cc1c(-c3ccncc3)n[nH]c1-2 | 48.8% | 33% | 41.6% | 10.3% | 19.3% | 60.1% |

| SMILES | growth inhibition [1] | growth inhibition [2] | growth inhibition [3] | growth inhibition [4] | growth inhibition [5] | growth inhibition [6] |
| --- | --- | --- | --- | --- | --- | --- |
| CCNCC(OC)C(COC)OC(=O)c1ccc([N+](=O)[O-])cc1 (stereo not given) | 15.1% | -11.6% | -7.65% | -32.9% | 20.4% | 7.25% |
| CCC(O)(Cc1ccc(OC)cc1)c1ccc(OC)cc1 (stereo not given) | -33.1% | -24.4% | 14.8% | 1.4% | 11.7% | -11.8% |
| O=C(Nc1ccn(CCI)c(=O)n1)c1ccccc1 | -20.8% | -37.4% | 10.1% | 14.4% | 15.2% | 26.1% |
| NC(=O)CNC(=O)c1ccc(N)cc1 | 16.8% | 7.6% | 11.2% | 15.6% | 1.25% | 18.4% |
| C[N+](C)(C[Si](C)(C)C)C1CCCCCCCCCCC1 | 11.4% | 1.3% | -8.8% | -10.9% | 14.1% | 22.2% |
| CC(NCc1cc(O)c(CNC(C)c2ccccc2)cc1O)c1ccccc1 (stereo not given) | 4.55% | 0.4% | 17.1% | 25.2% | 12.4% | 1.95% |
| C=C1C(=O)OC2/C=C(\C)CC(O)/C=C(/C)CC(OC(=O)C(O)(CO)C(C)S)C12 (stereo not given) | -14% | 6.55% | -22.4% | 3% | -3.8% | -22.7% |
| Oc1cc2nc3ccccc3nc2c2ccc(Br)cc12 | -12.8% | -7.45% | 7.7% | -44.6% | -17.7% | -14.1% |
| O=[N+]([O-])c1ccc(-c2ccccc2)c([N+](=O)[O-])c1 | -3.05% | 0.35% | -29.8% | -31.9% | 1.5% | 17.6% |
| CCO/C(C)=N/NC(=O)c1n[nH]c2ccccc12 | 4.1% | -1.45% | -10.6% | 0.05% | -11.3% | 12% |
| COc1cc(C2OCC3C(c4ccc(O)c(OC)c4)OCC23)ccc1O (stereo not given) | 6% | -20.4% | 10.9% | 23.4% | 0.2% | 14.6% |
| C/C(=N\N=C(/C)c1cccc2ccccc12)c1cccc2ccccc12 | -8.9% | -0.65% | 4.7% | -15.9% | -17.7% | -36.2% |
| Cc1cc(=O)[nH]c(NNC(C#N)c2c(O)ccc3ccccc23)n1 (stereo not given) | 23.6% | 13.2% | 24.2% | -2.9% | 1.45% | 12.9% |
| COC(=O)C(C)CC(=O)c1ccc2ccc3cccc4ccc1c2c34 (stereo not given) | -16.9% | -18.4% | -2.05% | -35.4% | 19.4% | -4.2% |
| CN1C(c2ccccc2)=C(C#N)C(=O)CC(c2ccco2)N1C (stereo not given) | 4.3% | -4.4% | 4.65% | 10.9% | 11% | 13.1% |
| Cc1nn(C(=O)c2ccc(Cl)cc2)c2c1C(c1ccccc1O)SC(N)=N2 (stereo not given) | -29.9% | -47.1% | -30.1% | -1.45% | -11.5% | -25.1% |
| CCCCCCCCS(=O)(=O)N(C)C | -18.6% | -24.9% | 0.4% | -28.3% | -31.1% | -15.2% |
| CC(C)CCCC(C)C1CCC2C3CC([N+](=O)[O-])=C4CC(O[N+](=O)[O-])CCC4(C)C3CCC12C (stereo not given) | 50.4% | 20.1% | 37.1% | 23.6% | 1.95% | 20.2% |
| Cn1c2ccccc2c2oc(CO)cc(=O)c21 | 13.2% | 0.4% | 5.8% | 23.9% | 10.4% | 19.3% |
| CCC(C)(C)c1ccc(OCCO)cc1 | -29.2% | -29.4% | -20.8% | -12.9% | -19.2% | -23.4% |

— PubChem BioAssay (NCI)
